Source: PubChem BioAssay
DAGLB inhibitor – DAGLB lipase inhibitors, primary screen, biochemical, fluorescence, HTS | Diacylglycerol lipase-beta (Homo sapiens), Q8NCG7 | HEK293T DAGLB membrane lysate, EnzChek fluorogenic substrate | inhibition, % at 5.17 µM | 340,000 tested, 0.059% active; in the data active = inhibition above about 34%;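 also: 0% = enzyme with vehicle and 100% = wells lacking enzyme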
NadD block – inhibitors of S. aureus NadD, primary screen, biochemical, colorimetric, uHTS; purified NadD enzyme, colorimetric absorbance read-out; inhibition, % at 20 µM; 360,000 tested, 0.78% active; Nicotinate-nucleotide adenylyltransferase NadD (Staphylococcus aureus N315); in the data active = inhibition above about 26%
ARNT-TACC3 inh – disruptors of ARNT/TACC3 protein interaction, primary screen, biochemical, AlphaScreen, single concentration | AlphaScreen His-ARNT PAS-B/GST-TACC3 binding, luminescence; TACC3 fragment carries E629A point mutation | inhibition, % at 9.99 µM | 390,000 tested, 0.66% active | AID 623870, 2012;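 active = mean inhibition of replicates at least 50% and at least half of replicates each reaching 50%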;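 also: 0% = complete ARNT plus TACC3 wells and 100% = ARNT alone without TACC3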
Neddylation inh – inhibitors of cullin neddylation, primary screen, biochemical, TR-FRET, uHTS, NAE and Ubc12. inhibition, % at 25 µM. 360,000 tested, 0.58% active. AID 651699, 2012; in the data active = inhibition above about 36%
HGIII-sPLA2 inh – human group III sPLA2 inhibitors, primary screen, biochemical, QFRET, BODIPY PC-A2 liposome substrate; 370,000 tested, 0.56% active; QFRET BODIPY PC-A2 liposome hydrolysis, fluorescence; Group 3 secretory phospholipase A2 (Homo sapiens), Q9NZ20; inhibition, % at 12.2 µM;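 active = inhibition above mean plus 3 SD of compounds lying within the high and low control bounds, cut at about 19% in these data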;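 also: 0% = median of test compound wells and 100% = no enzyme DMSO wells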
Target sequence (Q9NZ20 whole entry, looked up): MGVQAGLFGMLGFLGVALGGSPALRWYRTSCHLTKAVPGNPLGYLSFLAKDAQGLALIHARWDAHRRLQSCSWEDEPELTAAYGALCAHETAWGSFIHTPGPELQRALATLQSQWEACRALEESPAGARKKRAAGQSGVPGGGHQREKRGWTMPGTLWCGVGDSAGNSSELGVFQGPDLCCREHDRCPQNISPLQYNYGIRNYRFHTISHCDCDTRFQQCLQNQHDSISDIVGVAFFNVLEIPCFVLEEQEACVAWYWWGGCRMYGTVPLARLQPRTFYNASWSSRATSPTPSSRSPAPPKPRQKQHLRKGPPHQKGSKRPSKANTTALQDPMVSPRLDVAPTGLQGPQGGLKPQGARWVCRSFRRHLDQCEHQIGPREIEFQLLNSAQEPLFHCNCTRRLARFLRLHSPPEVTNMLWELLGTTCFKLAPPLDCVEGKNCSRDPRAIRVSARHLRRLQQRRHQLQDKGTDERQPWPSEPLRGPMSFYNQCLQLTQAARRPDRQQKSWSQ
Neddyl inh conf – blockade of NEDD8 conjugation to cullin – biochemical, TR-FRET, single concentration, confirmation. AID 652217, 2013. shares compounds with Neddylation inh. calls only at 25 µM. 1,800 tested, 13% active. TR-FRET cullin neddylation biochemical assay; in the data active = inhibition above about 40%;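 also: neddylation substrate is the cullin 1 ring ligase complex with SKP2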
* hit, by the source's call; i = inactive; x = no result given; + = active, no number. This is a sample that favours compounds with a hit; in the whole collection about 2% have one here.

SMILES | DAGLB inhibitor | NadD block | ARNT-TACC3 inh | Neddylation inh | HGIII-sPLA2 inh | Neddyl inh conf
Cc1nn(C)cc1C(C)NC(=O)c1cc(COc2cccc3cnccc23)on1 (configuration not stated) | 0 | -5 | 6 | 41* | -2 | +
COc1cc(O)cc(/C=C/c2ccccc2)c1 | -14 | -7 | 18 | 41* | -35 | +
COc1ccc(S(=O)(=O)Nc2ccc3c(c2)C(=O)N([C@@H](C)CO)C[C@H](C)[C@H](CN(C)C)OCCCC[C@@H](C)O3)cc1 | x | x | -7 | x | x | x
CCc1cc(=O)oc2c(C)c(OCC(=O)N3CCC(C(=O)O)CC3)ccc12 | 0 | -1 | -1 | 43* | -4 | +
CCN(Cc1cc2cc(OC)ccc2[nH]c1=O)C(=O)Cc1ccc(OC)cc1 | 1 | 4 | 6 | 38 | -9 | x
CCn1c(=S)[nH]c2scc(-c3cccs3)c2c1=O | 3 | -3 | -6 | -34 | 18 | x
COc1ccccc1/C=N/NC(=O)c1cc2c(ccc3ccccc32)o1 | -6 | 13 | -7 | 60* | -2 | i
Cc1nc2ccc(C(=O)N/N=C/c3ccccc3O)cc2[nH]1 | 2 | -1 | 93* | -1 | 5 | x
Cc1noc(C)c1NC(=O)N(C)C[C@H]1Oc2c(NC(=O)c3ccc(-c4nccs4)cc3)cccc2C(=O)N([C@@H](C)CO)C[C@H]1C | x | x | 4 | x | x | x
CC(C)CC(C(=O)Oc1ccc2c3c(c(=O)oc2c1)CCC3)N1C(=O)c2ccccc2C1=O (configuration not stated) | 0 | 7 | 47* | x | 2 | x
COc1ccc(-c2ccc3c(c2)O[C@@H](CN(C)C(C)=O)[C@@H](C)CN([C@@H](C)CO)S3(=O)=O)cc1 | x | x | -3 | x | x | x
Cc1cc(=O)[nH]c(SCC(=O)Nc2ncc(S(=O)(=O)c3ccc([N+](=O)[O-])cc3)s2)n1 | 6 | 11 | -7 | -30 | 1 | x
Cc1ccc(S(=O)(=O)N(C)C)cc1NC(=O)C1CCCC1 | 0 | 7 | -2 | 9 | -2 | x
O=C(Nc1cccc(Cl)c1)c1nc[nH]c1C(=O)NCc1ccccc1 | -2 | 7 | 7 | x | -2 | x
Cc1ccc(NC(=O)CN(C)Cc2nc3ccccc3c(=O)[nH]2)c(Br)c1 | 0 | -1 | 7 | 4 | 1 | x
COc1cc(NC(=O)c2cccnc2)c(Cl)cc1NC(=O)c1ccccc1 | 2 | -2 | -6 | 41* | 4 | i
COc1cc(NC(=O)Cc2ccccc2)ccc1NC(=O)c1ccccc1 | -3 | -11 | -18 | 43* | -6 | i
C[C@@H]1CN([C@H](C)CO)C(=O)c2cc(NS(=O)(=O)c3ccc(F)cc3)ccc2O[C@@H](C)CCCCO[C@@H]1CN(C)C(=O)CCCN(C)C | x | x | -7 | x | x | x
O=C(CNC(=O)c1ccco1)N/N=C/c1cc(Br)ccc1O | 4 | -1 | 29 | 42* | -11 | i
COc1cc(/C=C/C(=O)NCCN2CCOCC2)cc(OC)c1OC | 0 | -3 | 6 | 44* | 8 | i
C[C@@H]1CN([C@@H](C)CO)C(=O)c2cc(NC(=O)Nc3cccc4ccccc34)ccc2O[C@@H]1CN(C)C(=O)Nc1ccc(C(F)(F)F)cc1 | x | x | -1 | x | x | x
COc1ccc(S(=O)(=O)Nc2cccc3c2O[C@H](CN(C)C(=O)NC(C)C)[C@@H](C)CN([C@@H](C)CO)C3=O)cc1 | x | x | -7 | x | x | x
CCS(=O)(=O)N1CCCCN2[C@@H](CO)[C@H](c3ccc(C#CC(C)(C)O)cc3)[C@@H]2C1 | x | x | -3 | x | x | x
O=C(Cn1cncn1)N/N=C/c1ccccc1O | -1 | -8 | 78* | x | 3 | x
